# Laboratory results reported in the supplement of paper PMC11417369.
# ± gives the standard deviation of the averaged measurements. Whole data set: some 25,000 sequences, median “ln(normalized median fluorescence intensity)” near 8.9, cut for the highest 2% near 10. Many of the other results were omitted from the sample, so the highest values are more common in it than they were.
# System: PfAP2-LT AP2 domain (GST-tagged)
# Assay: gcPBM binding intensity (ln(normalized median fluorescence intensity)); higher = stronger DNA binding
# Procedure, shortened: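 GST-tagged P. falciparum DNA-binding domains produced in E. coli were incubated for 1 h on an Agilent 4 × 180k array of primer-extended double-stranded 36-bp intergenic genomic probes with negative controls. Binding intensity is the highest Masliner-normalised natural-log median intensity across replicate spots of either probe orientation, with bound protein detected by Alexa488 anti-GST antibody at 488 nm.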
row,Sequence,gcPBM binding intensity (ln)
1,TATCAAAAAAAAAGTAGTACGATAATAGTTTCCCAA [XGTACX_site1812],8.73 ± 0.4
2,TATGAAGACACAAATACACACACTCAAAAAAAAAAA [CACACA_site2660],9.41 ± 0.44
3,TATAATGATGATGATAGTACGTATTAGTATAAAAAA [XGTACX_site9],8.81 ± 0.52
4,GAGAAAAATAAATACACACACATAAATAAATACATA [CACACA_site5102],9.74 ± 0.42
5,TTTCTTAAATATATTGAGGAATAAAAAGAAGAAAAG [GTGCAC_negctrl_site281],8.33 ± 0.4
6,ATATTCTGATTTTAGATGCACTTCGTTAACAAAATA [GTGCAC_site9958],8.49 ± 0.35
7,TATTATATATATGGAAGTACAGGTATATCGTTTTTC [XGTACX_site3771],8.73 ± 0.4
8,CACACCACCAACAAAAGTACATACATATATATATAT [XGTACX_site5781],9.65 ± 0.14
9,AGGAAATGTTTATATACATGCATAATTAAATATAAT [TGCATGCA_site672],8.74 ± 0.46
10,CAAAAAAAATTATACACACACACACCCATATATATA [CACACA_site1044],10.04 ± 0.099
11,AAAAATAACATATAAACACACATATAGATTTATATA [CACACA_site7738],8.94 ± 0.37
12,AAAAAAAATACATACACACACACACCCACATATATA [CACACA_site3561],10.13 ± 0.05
13,CACACGCACGGACACACACACATATAAAATCTATAT [CACACA_site6428],9.85 ± 0.57
14,TCCTTTTCTTAATTTAAAAAATATAAAAAAAACGAA [CACACA_negctrl_site1821],7.94 ± 0.34
15,GCATACATCAAGCACACACACACACGCACACGCACA [CACACA_site6311],10.2 ± 0.19
16,ATATATAATATATATGCATGTGACATTAATAATATA [TGCATGCA_site880],8.81 ± 0.4
17,ATTATTTTATATACATGTACATATTATATATAAAAG [XGTACX_site2735],8.51 ± 0.42
18,TATAAAATAAATAACAAAAAAAATAAAATAAAAATA [TGCATGCA_negctrl_site297],8.6 ± 0.7
19,CACAGATAAATTAACACACACACACCCATATATATA [CACACA_site3960],10.05 ± 0.071
20,CACGCGCACCAACACACACACACACCCATATATATA [CACACA_site2204],10.3 ± 0.4
21,CATACATACAAACACACACACACACCCATATATATA [CACACA_site2918],10.1 ± 0.31
22,ATTATGTGCCAATACACACACACATCTATATTTATA [CACACA_site6359],9.67 ± 0.18
23,AAAAAAAAAAAAAACACACACACAATAGTATATAAA [CACACA_site957],9.55 ± 0.43
24,GTTAATTTTTGTATAGTGCAAAAATATAATAGTATG,8.64 ± 0.48

row,Sequence,gcPBM binding intensity (ln)
1,ATTTTAACTCCCCTTAATCTATTGTATATATATATA [CACACA_negctrl_site208],8.88 ± 0.29
2,ATCAAAAACATACCTACACACACAATATGTATATAT [CACACA_site9171],9.51 ± 0.28
3,TATCTCATAGTATACACACACACACCCACCCATATA [CACACA_site1739],10.1 ± 0.11
4,ATGCAACTATATATATATATTATATGTATGAATAAT [XGTACX_negctrl_site434],8.97 ± 0.28
5,ATAAATAAAACAACAGTGCAATAAAATTAGTTGAGG,9.07 ± 0.54
6,AAAAAGATAAAATATACATGCATATATAATATACAT [TGCATGCA_site488],8.94 ± 0.4
7,ATGTAGATAAAACGTGTGCACATGTTTTTTGTTATT,10.3 ± 0.2
8,TATATACACAAACACACACACACATACACCCACATA [CACACA_site8504],10.2 ± 0.16
9,GGATATATTATATGTACACACACATATAAGGGATTA [CACACA_site7884],9.34 ± 0.31
10,ATAAAAAAGAAACAAACACACATACATACAAACAAA [CACACA_site4256],9.47 ± 0.33
11,CCTTTCACATATAATACATGCATTATTATATATGAA [TGCATGCA_site287],8.7 ± 0.23
12,AAAAAATATATATTAACACACACACTAATAAAAAAA [CACACA_site8366],9.56 ± 0.17
13,TTTTAAGTTTTTGAATGTACGTAATTTGTAAATTCT [XGTACX_site2448],8.49 ± 0.47
14,TCTCATAGGAAACACACACACACACCCACATATATA [CACACA_site1738],10.1 ± 0.11
15,CCCCATATAATGAACACACACACTCCTCATAATTAA [CACACA_site628],10.33 ± 0.099
16,ACAGTTTGTCTGAGTAGTACATAAATACTTGAAAGG [XGTACX_site7792],8.79 ± 0.45
17,TGGAACCTTTAAAATACACACCCAAATCCTTTGAAA [CACACA_site7671],8.69 ± 0.35
18,CTGAAGGAAAAAGAAAGTACTTTTTTTTTTTTGAAG [XGTACX_site5973],8.22 ± 0.68
19,TTTTGTTATTAGAGGGTGCTTATAATGAACTCCTAC,8.65 ± 0.49
20,TGATTTGTGCCGATTTGTACACATTTATATATATAT [XGTACX_site2154],9.13 ± 0.35
21,TGTACACCCAGAAATGCACACACATATATATATATA [CACACA_site8716],9.94 ± 0.29
22,TTAACTATAATAAAATGTACATATGTAACATATATA [XGTACX_site7790],8.66 ± 0.4
23,TACAAAATGGGGAACACACACATATATAAATAAATA [CACACA_site7751],9.6 ± 0.63
24,GCTATAAATACAGACGCACACATATACATACATATA [CACACA_site3329],9.42 ± 0.33
